The source made the active and inactive calls. How the source made its calls: active means hit-call score of the fitted dose curve at least 0.9, where 1 is the maximum; inactive means score below 0.9.

Chain of Retinoic acid receptor alpha (Homo sapiens) (P10276 whole entry, looked up): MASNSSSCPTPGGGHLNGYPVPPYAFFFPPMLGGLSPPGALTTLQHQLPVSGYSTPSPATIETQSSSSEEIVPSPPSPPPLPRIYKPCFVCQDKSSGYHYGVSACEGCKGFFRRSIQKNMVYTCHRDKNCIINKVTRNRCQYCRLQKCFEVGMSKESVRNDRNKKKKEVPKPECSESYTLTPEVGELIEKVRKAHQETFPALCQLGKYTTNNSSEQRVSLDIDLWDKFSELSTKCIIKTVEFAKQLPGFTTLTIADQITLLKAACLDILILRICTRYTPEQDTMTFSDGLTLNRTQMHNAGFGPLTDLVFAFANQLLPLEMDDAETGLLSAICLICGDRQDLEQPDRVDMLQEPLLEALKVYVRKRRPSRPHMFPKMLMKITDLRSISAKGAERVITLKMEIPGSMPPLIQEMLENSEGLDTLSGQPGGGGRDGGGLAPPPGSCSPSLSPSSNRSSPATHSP

Test system in one experiment: not listed separately
Description: ATG_BRE_CIS: Attagene CIS-FACTORIAL HepG2 Assay for human Bone Morphogenetic Protein (BMP) Response Element (BRE) (AID 2282933). Particulars: HepG2 BMP response element reporter, Attagene transcription factor profiling; actives raise or lower the signal. In short, it runs like this:
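Transient MRTU transfection of human HepG2 liver cells; 24 h compound treatment; total RNA isolated, reverse-transcribed, PCR-amplified, 6-FAM labelled, HpaI-cut, capillary electrophoresis. DMSO = negative control/baseline, bidirectional fit.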
As to `OC[C@@H](O)[C@H]1O[C@@H]2O[C@H](C(Cl)(Cl)Cl)O[C@@H]2[C@H]1O`, the result was inactive.
On the same count and under the same terms, under `O=C(Cc1ccccc1)OCCc1ccccc1` stands “inactive”.
Still for that read-out and setting: under `CCC[N+](CCC)(CCC)CCC` stands “inactive”.
Still for that read-out and setting: under `N#Cc1ccccc1Cl` stands “inactive”; under `Cc1cc(C(C)(C)c2ccc(O)c(C)c2)ccc1O`, “inactive”; under `C#CCO`, “inactive”.
Regarding `O=NN1CCOCC1`, the call was inactive.
Turning to `CCCSP(=S)(OCC)Oc1ccc(Cl)cc1Cl` (configuration not stated), the compound was called inactive.
For the compound `COCCl`, the result was inactive.
Same read-out and setting: under `CNC(=O)O/N=C/C(C)(C)S(C)(=O)=O` stands “inactive”.
On the same count and under the same terms, under `c1cc[c]([Sb]([c]2ccccc2)[c]2ccccc2)cc1` stands “inactive”; under `CN(N=O)C(N)=O`, “inactive”.
Consider `CCC[CH2][Sn]([CH2]CCC)([CH2]CCC)[CH2]CCC`, for which the AC50 (in general, the midpoint of the concentration-response curve, whichever way the signal moves) is 5.89 µM (active).
For `CC(c1ccccc1)(c1ccc(O)cc1)c1ccc(O)cc1`, the call was inactive.
Still for that read-out and setting: under `C[CH2][Hg][S]c1ccccc1C(=O)O` stands “inactive”.
In the case of `O=C(Nc1ccc(Br)cc1)c1cc(Br)cc(Br)c1O`, the concentration at half-maximal activity (AC50) was 13.3 µM (active).
`COC(F)(C(F)(F)C(F)(F)F)C(F)(C(F)(F)F)C(F)(F)F` (configuration not stated): the result was inactive.
In the case of `Clc1cccc(Cl)c1`, the call was inactive.
Consider `CC1CC(=O)O1` (configuration not stated), for which the compound was classed as inactive.
On the same count and under the same terms, as for `CCCCCCCCCCCCBr`, the entry is “inactive”.
`Cc1ccc2nc3sc(=O)sc3nc2c1`: the AC50 was 25 µM (active).
Regarding `ClCCCCl`, the compound was classed as inactive.
As for `Brc1c(Br)c(Br)c(Oc2c(Br)c(Br)c(Br)c(Br)c2Br)c(Br)c1Br`, the compound was classed as inactive.
On the same count and under the same terms, as for `Clc1cccc(Cl)c1Cl`, the entry is “inactive”; as for `CC(C)(c1ccc(O)c(-c2ccccc2)c1)c1ccc(O)c(-c2ccccc2)c1`, “inactive”.
On the same count and under the same terms, as for `Clc1cnc(Oc2ccc(Oc3ncc(Cl)cc3Cl)cc2)c(Cl)c1`, the entry is “inactive”.
In the case of `CCOP(=S)(OCC)OP(=S)(OCC)OCC`, the call was inactive.
For the compound `CCCCCCCCBr`, the result was inactive.
Same read-out and setting: as for `CC1(C)COP(Oc2ccccc2)OC1`, the entry is “inactive”; as for `Cc1ccc(CCl)cc1`, “inactive”.
Still for that read-out and setting: under `Cc1c([N+](=O)[O-])c(C)c([N+](=O)[O-])c(C(C)(C)C)c1[N+](=O)[O-]` stands “inactive”; under `CC(C)N(C(=O)CCl)c1ccccc1`, “inactive”.
The same measure, in the same setting: under `Brc1ccc(Oc2c(Br)cc(Br)cc2Br)c(Br)c1` stands “inactive”; under `O=NN1CCCCCCC1`, “inactive”; under `CC[N+](CC)(CC)CC`, “inactive”.
Turning to `O=NN1CCCCCC1`, the compound was called inactive.
For the compound `COC(=O)Nc1cccc(OC(=O)Nc2cccc(C)c2)c1`, the compound was classed as inactive.
Still for that read-out and setting: as for `COP(=S)(OC)Oc1cc(Cl)c(I)cc1Cl`, the entry is “inactive”; as for `Cc1cc(Cl)ccc1OCCCC(=O)O`, “inactive”.

The next experiment has as its target Retinoic acid receptor alpha (Homo sapiens) (UniProt P10276). Description: ATG_DR5_RAR_CIS: Attagene CIS-FACTORIAL HepG2 Assay for human Retinoic Acid Receptor Alpha (RARE), DR5 submotif (AID 2282934).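 On AC50: reporter responds to endogenous RAR alpha beta and gamma in HepG2 not RARA alone.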 Particulars: HepG2 Attagene cis-factorial RARE DR5 reporter, mRNA; actives raise or lower the signal. The gist of the method:
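Read-out: DR5-driven reporter transcript measured by RT-PCR, 6-FAM primer extension, HpaI digest and capillary electrophoresis. Human HepG2 liver cells carry transiently transfected cis-element reporter constructs; dosing lasts 24 h. Gain or loss of signal fitted against DMSO baseline.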
For the compound `OC[C@@H](O)[C@H]1O[C@@H]2O[C@H](C(Cl)(Cl)Cl)O[C@@H]2[C@H]1O`, the compound was classed as inactive.
For `O=C(Cc1ccccc1)OCCc1ccccc1`, the compound was called inactive.
In the case of `CCC[N+](CCC)(CCC)CCC`, the result was inactive.
Regarding `N#Cc1ccccc1Cl`, the call was inactive.
Regarding `Cc1cc(C(C)(C)c2ccc(O)c(C)c2)ccc1O`, the AC50 is 21.5 µM (active).
Take `C#CCO`: the outcome was inactive.
On the same count and under the same terms, as for `O=NN1CCOCC1`, the entry is “inactive”; as for `CCCSP(=S)(OCC)Oc1ccc(Cl)cc1Cl` (configuration not stated), “inactive”.
Regarding `COCCl`, the compound was called inactive.
On the same count and under the same terms, as for `CNC(=O)O/N=C/C(C)(C)S(C)(=O)=O`, the entry is “inactive”; as for `c1cc[c]([Sb]([c]2ccccc2)[c]2ccccc2)cc1`, “inactive”; as for `CN(N=O)C(N)=O`, “inactive”.
For `CCC[CH2][Sn]([CH2]CCC)([CH2]CCC)[CH2]CCC`, the AC50 was 0.283 µM (active).
`CC(c1ccccc1)(c1ccc(O)cc1)c1ccc(O)cc1`: the outcome was inactive.
Take `C[CH2][Hg][S]c1ccccc1C(=O)O`: the AC50 is 1.11 µM (active).
Still for that read-out and setting: under `O=C(Nc1ccc(Br)cc1)c1cc(Br)cc(Br)c1O` stands 4.76 µM (active).
For the compound `COC(F)(C(F)(F)C(F)(F)F)C(F)(C(F)(F)F)C(F)(F)F` (configuration not stated), the compound was classed as inactive.
Same read-out and setting: as for `Clc1cccc(Cl)c1`, the entry is “inactive”; as for `CC1CC(=O)O1` (configuration not stated), “inactive”.
Same read-out and setting: as for `CCCCCCCCCCCCBr`, the entry is “inactive”.
As for `Cc1ccc2nc3sc(=O)sc3nc2c1`, the AC50 was 6.63 µM (active).
In the case of `ClCCCCl`, the compound was classed as inactive.
Still for that read-out and setting: under `Brc1c(Br)c(Br)c(Oc2c(Br)c(Br)c(Br)c(Br)c2Br)c(Br)c1Br` stands “inactive”.
Same read-out and setting: as for `Clc1cccc(Cl)c1Cl`, the entry is “inactive”; as for `CC(C)(c1ccc(O)c(-c2ccccc2)c1)c1ccc(O)c(-c2ccccc2)c1`, “inactive”.
The same measure, in the same setting: under `Clc1cnc(Oc2ccc(Oc3ncc(Cl)cc3Cl)cc2)c(Cl)c1` stands “inactive”; under `CCOP(=S)(OCC)OP(=S)(OCC)OCC`, “inactive”; under `CCCCCCCCBr`, “inactive”.
As for `CC1(C)COP(Oc2ccccc2)OC1`, the compound was called inactive.
Still for that read-out and setting: as for `Cc1ccc(CCl)cc1`, the entry is “inactive”.
In the case of `Cc1c([N+](=O)[O-])c(C)c([N+](=O)[O-])c(C(C)(C)C)c1[N+](=O)[O-]`, the AC50 is 3.83 µM (active).
With `CC(C)N(C(=O)CCl)c1ccccc1`, the AC50 was 59.1 µM (active).
Regarding `Brc1ccc(Oc2c(Br)cc(Br)cc2Br)c(Br)c1`, the compound was called inactive.
Same read-out and setting: under `O=NN1CCCCCCC1` stands “inactive”.
`CC[N+](CC)(CC)CC`: the compound was called inactive.
On the same count and under the same terms, under `O=NN1CCCCCC1` stands “inactive”.
The same measure, in the same setting: as for `COC(=O)Nc1cccc(OC(=O)Nc2cccc(C)c2)c1`, the entry is “inactive”; as for `COP(=S)(OC)Oc1cc(Cl)c(I)cc1Cl`, “inactive”.
On the same count and under the same terms, under `Cc1cc(Cl)ccc1OCCCC(=O)O` stands “inactive”.

For another experiment, the target named is Transcription factor E2F1 (Homo sapiens) (UniProt Q01094). The experiment is described as follows: ATG_E2F_CIS: Attagene CIS-FACTORIAL HepG2 Assay for human E2F Transcription Factor 1 (AID 2282935). The following applies: HepG2 Attagene cis-reporter, E2F reporter RNA transcripts; actives raise or lower the signal. The gist of the method: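 Transient MRTU transfection of HepG2; 24 h compound exposure; RNA → oligo(dT) RT → PCR → FAM label → HpaI cut → CE fluorescence. Gain/loss of signal fit against DMSO.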
Chain of Transcription factor E2F1 (Homo sapiens) (Q01094 whole entry, looked up): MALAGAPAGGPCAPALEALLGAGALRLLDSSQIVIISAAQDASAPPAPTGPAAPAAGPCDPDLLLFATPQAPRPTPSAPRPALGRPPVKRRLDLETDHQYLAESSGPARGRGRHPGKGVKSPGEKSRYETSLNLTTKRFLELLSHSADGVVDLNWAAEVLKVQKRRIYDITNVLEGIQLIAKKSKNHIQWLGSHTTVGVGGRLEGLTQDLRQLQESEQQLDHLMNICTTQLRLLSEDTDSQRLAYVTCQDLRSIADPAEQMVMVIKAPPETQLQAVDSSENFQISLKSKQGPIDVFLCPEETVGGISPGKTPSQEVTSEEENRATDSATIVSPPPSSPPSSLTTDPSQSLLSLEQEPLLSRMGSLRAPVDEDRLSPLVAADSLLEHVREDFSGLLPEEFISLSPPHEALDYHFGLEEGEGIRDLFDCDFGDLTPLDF
In the case of `OC[C@@H](O)[C@H]1O[C@@H]2O[C@H](C(Cl)(Cl)Cl)O[C@@H]2[C@H]1O`, the outcome was inactive.
`O=C(Cc1ccccc1)OCCc1ccccc1`: the compound was classed as inactive.
The same measure, in the same setting: under `CCC[N+](CCC)(CCC)CCC` stands “inactive”; under `N#Cc1ccccc1Cl`, “inactive”.
The same measure, in the same setting: as for `Cc1cc(C(C)(C)c2ccc(O)c(C)c2)ccc1O`, the entry is “inactive”.
Same read-out and setting: under `C#CCO` stands “inactive”; under `O=NN1CCOCC1`, “inactive”; under `CCCSP(=S)(OCC)Oc1ccc(Cl)cc1Cl` (configuration not stated), “inactive”.
Turning to `COCCl`, the result was inactive.
For `CNC(=O)O/N=C/C(C)(C)S(C)(=O)=O`, the result was inactive.
On the same count and under the same terms, as for `c1cc[c]([Sb]([c]2ccccc2)[c]2ccccc2)cc1`, the entry is “inactive”; as for `CN(N=O)C(N)=O`, “inactive”.
On the same count and under the same terms, under `CCC[CH2][Sn]([CH2]CCC)([CH2]CCC)[CH2]CCC` stands “inactive”; under `CC(c1ccccc1)(c1ccc(O)cc1)c1ccc(O)cc1`, “inactive”; under `C[CH2][Hg][S]c1ccccc1C(=O)O`, “inactive”.
Consider `O=C(Nc1ccc(Br)cc1)c1cc(Br)cc(Br)c1O`, for which the call was inactive.
The same measure, in the same setting: under `COC(F)(C(F)(F)C(F)(F)F)C(F)(C(F)(F)F)C(F)(F)F` (configuration not stated) stands “inactive”; under `Clc1cccc(Cl)c1`, “inactive”.
As to `CC1CC(=O)O1` (configuration not stated), the outcome was inactive.
The same measure, in the same setting: as for `CCCCCCCCCCCCBr`, the entry is “inactive”; as for `Cc1ccc2nc3sc(=O)sc3nc2c1`, “inactive”.
Take `ClCCCCl`: the compound was classed as inactive.
On the same count and under the same terms, under `Brc1c(Br)c(Br)c(Oc2c(Br)c(Br)c(Br)c(Br)c2Br)c(Br)c1Br` stands “inactive”.
On the same count and under the same terms, as for `Clc1cccc(Cl)c1Cl`, the entry is “inactive”; as for `CC(C)(c1ccc(O)c(-c2ccccc2)c1)c1ccc(O)c(-c2ccccc2)c1`, “inactive”.
`Clc1cnc(Oc2ccc(Oc3ncc(Cl)cc3Cl)cc2)c(Cl)c1`: the compound was classed as inactive.
For `CCOP(=S)(OCC)OP(=S)(OCC)OCC`, the result was inactive.
Same read-out and setting: under `CCCCCCCCBr` stands “inactive”; under `CC1(C)COP(Oc2ccccc2)OC1`, “inactive”.
Same read-out and setting: under `Cc1ccc(CCl)cc1` stands “inactive”; under `Cc1c([N+](=O)[O-])c(C)c([N+](=O)[O-])c(C(C)(C)C)c1[N+](=O)[O-]`, “inactive”.
As for `CC(C)N(C(=O)CCl)c1ccccc1`, the AC50 was 48.1 µM (active).
Turning to `Brc1ccc(Oc2c(Br)cc(Br)cc2Br)c(Br)c1`, the outcome was inactive.
On the same count and under the same terms, as for `O=NN1CCCCCCC1`, the entry is “inactive”; as for `CC[N+](CC)(CC)CC`, “inactive”; as for `O=NN1CCCCCC1`, “inactive”.
The same measure, in the same setting: as for `COC(=O)Nc1cccc(OC(=O)Nc2cccc(C)c2)c1`, the entry is “inactive”; as for `COP(=S)(OC)Oc1cc(Cl)c(I)cc1Cl`, “inactive”.
On the same count and under the same terms, under `Cc1cc(Cl)ccc1OCCCC(=O)O` stands “inactive”.

The values are drawn from PubChem BioAssay (EPA / NIEHS).
